The campaign covered roughly 370,000 compounds. About 4,800 (1.3%) were called active.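 Rule for the calls: active = inhibition above about 21% made by adding two undisclosed values (limit read from the data); inactive = the rest.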 The list comes from a sample in which actives are over-represented; it also holds similar structures and randomly drawn compounds.

Chain of Protein arginine N-methyltransferase 1 (Homo sapiens) (Q99873 whole entry, looked up): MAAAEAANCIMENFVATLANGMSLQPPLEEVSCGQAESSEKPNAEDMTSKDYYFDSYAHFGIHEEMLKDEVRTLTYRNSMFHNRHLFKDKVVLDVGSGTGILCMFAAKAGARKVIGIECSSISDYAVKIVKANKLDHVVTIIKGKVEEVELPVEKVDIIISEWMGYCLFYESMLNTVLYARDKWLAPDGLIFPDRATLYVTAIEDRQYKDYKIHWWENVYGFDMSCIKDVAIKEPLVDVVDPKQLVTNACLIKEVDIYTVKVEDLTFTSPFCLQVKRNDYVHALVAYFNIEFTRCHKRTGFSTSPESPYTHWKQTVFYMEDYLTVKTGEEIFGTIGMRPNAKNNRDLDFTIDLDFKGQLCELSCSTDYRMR

This assay has as its target Protein arginine N-methyltransferase 1 (Homo sapiens) (UniProt Q99873). Briefly: human PRMT1 activity-probe blockers – biochemical, fluorescence polarization, primary screen (AID 652257). The settings on record: recombinant PRMT1, activity-based probe fluorescence polarization; at 2.79 µM; active compounds read high. (Fluorescence polarisation rises when a labelled molecule tumbles more slowly, as on binding a larger partner.)
For the molecule `O=C(Nc1cc(S(=O)(=O)N2CCOCC2)ccc1OCC(F)(F)F)c1ccc(N2CCCC2=O)cc1`, the inhibition was -0.65% (inactive).

Take `Cc1ccc(NCc2n[nH]c(=S)n2-c2ccccc2)cc1Cl`: the inhibition was 15.4% (inactive).

For the molecule `Cc1cc(C)c(S(=O)(=O)NN=C2c3ccccc3[C@H]3Cc4csc[n+]4[C@@H]23)c(C)c1`, the inhibition was 52.5% (active).

In the case of `CC(=O)Nc1ccc(C(=O)Nc2nc(-c3cc(C)n(Cc4ccccc4)c3C)cs2)cc1`, the inhibition is 25.2% (active).

`CCCCNC(=O)C[C@H]1C(=O)N(Cc2ccc(OC)cc2)C2=CCCC[C@@]21C(=O)OCC`: the inhibition was 2.73% (inactive).

As to `Cc1ccc(-n2c(SCC(=O)Nc3ccc(S(=O)(=O)Nc4nccs4)cc3)nnc2-c2ccncc2)cc1`, the inhibition is -1.23% (inactive).

With `CCOC(=O)[C@]12CCCC3=C1N(CCC3)C(=O)[C@@H](CC(=O)NCC13CC4CC(CC(C4)C1)C3)C2`, the inhibition was -3.58% (inactive).

Take `O=C(CSc1nnc(-c2ccccn2)n1-c1ccccc1)Nc1ccc2cn[nH]c2c1`: the inhibition is 1.03% (inactive).

Regarding `COc1ccccc1/C=C/C=N/n1c(-c2ccc(Cl)cc2Cl)n[nH]c1=S`, the inhibition is 21.3% (active).

`O=C(NCc1ccc(F)cc1F)[C@@H]1CCCN1C(=O)[C@@H]1CCCN1C(=O)c1cccc(Cl)c1`: the inhibition was -3.37% (inactive).

Consider `Cc1cc(=O)cc(C)[nH]1`, for which the inhibition is -3.92% (inactive).

`CN(C)S(=O)(=O)c1cccc(-c2nn(-c3ccccc3)cc2/C=C2\SC(=S)N(CC(=O)O)C2=O)c1`: the inhibition is 28.2% (active).

Take `Fc1ccc(COc2ccc(-c3nnco3)cc2)cc1`: the inhibition was 2.4% (inactive).

Turning to `CC(=O)N1CCN(C(=O)c2cc(-c3ccc(Cl)s3)nc3ccccc23)CC1`, the inhibition is 2.92% (inactive).

Regarding `CC1CCN(C(=O)C2CCN(S(=O)(=O)N3CCC4(CC3)OCCO4)CC2)CC1`, the inhibition is -2.98% (inactive).

Take `O=C(NCCc1c[nH]c2ccccc12)OCc1cn(-c2c(F)cccc2F)nn1`: the inhibition is 0.52% (inactive).

As for `Cc1ccc(-c2ccc(/C=C(\C#N)C(N)=S)o2)c([N+](=O)[O-])c1`, the inhibition is 34.7% (active).

Consider `O=C(CCN1CCc2ccccc2C(O)(c2ccccc2)C1)c1ccc2c(c1)OCCO2` (configuration not stated), for which the inhibition was 51.5% (active).

As to `c1csc(-c2nnc(SCc3nc4ccccc4[nH]3)o2)c1`, the inhibition was -6.14% (inactive).

Take `COC(=O)c1ccccc1SC1CC(=O)N(c2cccc(C)c2)C1=O` (configuration not stated): the inhibition is 57.3% (active).

For `CCOc1ccc(-c2nc(C)sc2CC(=O)O)cc1`, the inhibition is 4.47% (inactive).

`COC(=O)c1cccc(Cn2ccc3ccc(-c4ccc5ccn(C(=O)c6ccccc6C)c5c4)cc32)c1`: the inhibition is 1.92% (inactive).

Take `CN(C(=O)COC(=O)c1cc(-c2ccco2)nc2ccccc12)C1CCS(=O)(=O)C1` (configuration not stated): the inhibition is 21.6% (active).

Turning to `CCN(CC)C(=O)CSc1nnc(CNc2ccc(F)cc2)n1Cc1ccco1`, the inhibition was 10.1% (inactive).

As for `O=C(OC12CCCN(C1)/C(=C/c1cccnc1)C2)C1CCCC1` (configuration not stated), the inhibition is 0.1% (inactive).

Turning to `O=C(CCC(=O)N1CCN(S(=O)(=O)c2ccccc2)CC1)NC1CCCc2ccccc21` (configuration not stated), the inhibition was 2.87% (inactive).

As to `N#Cc1c(N2CCCCC2)nc(N)c2c(N)nc(SCC(=O)O)cc12`, the inhibition is 29.1% (active).

As for `CN[C@H]1C[C@H]2c3cc(N4CCOCC4)ccc3CCN2C[C@H]1[C@H](C)O`, the inhibition is 1.75% (inactive).

Turning to `Nc1nc(CC(=O)CSc2ccc(Cl)cc2)nc(Nc2ccc(F)cc2)n1`, the inhibition was -4.39% (inactive).

As to `Cc1nc(N)[nH]c(=O)c1Oc1cccc(C(F)(F)F)c1`, the inhibition is -1.54% (inactive).

Turning to `NC(=O)c1c(Nc2nc3c(F)cccc3s2)sc2c1CCCC2`, the inhibition is 48.8% (active).

Consider `COc1ccc(S(=O)(=O)N2CCCCC2)cc1NC(=O)COc1ccccc1`, for which the inhibition is 2% (inactive).

For the molecule `O=S1(=O)c2c(NCc3ccco3)cccc2Oc2ccccc2CN1Cc1cn(Cc2cccc(C(F)(F)F)c2)nn1`, the inhibition is 0.88% (inactive).

`Cc1ccc(N2C(=O)CC(Sc3ncn[nH]3)C2=O)cc1` (configuration not stated): the inhibition was 85.1% (active).

For `C#CCN([C@@H](C)C(=O)OCC)S(=O)(=O)c1ccc(Br)cc1F`, the inhibition is -2.15% (inactive).

For `CCOc1ccc(N(CC(=O)Nc2c(C)n(C)n(-c3ccccc3)c2=O)S(=O)(=O)c2ccc(Cl)s2)cc1`, the inhibition was -5.48% (inactive).

As to `Oc1c(C(c2cccs2)N2CCN(c3ccc(F)cc3)CC2)sc2ncnn12` (configuration not stated), the inhibition is -2.78% (inactive).

As for `O=C(NCCN1C(=O)S/C(=C\c2cccnc2)C1=O)c1ccc(S(=O)(=O)N2CCCC2)cc1`, the inhibition is 4.69% (inactive).

As for `COC(=O)C1=C(C)NC(=S)NC1c1ccc(OC)cc1` (configuration not stated), the inhibition was -3.18% (inactive).

For the molecule `CCCCOCCCNC(=O)C[C@H]1C[C@@]2(C(=O)OC)C(=C[C@H](C(C)(C)C)O[C@@H]2C)N(CCc2ccc(OC)c(OC)c2)C1=O`, the inhibition was -3.25% (inactive).

Take `CC(=O)Nc1cc(-c2ccccc2F)cn2c(-c3cccc(C(F)(F)F)c3)cnc12`: the inhibition is 2.67% (inactive).

Regarding `CCOC(=O)c1ccn(S(=O)(=O)c2ccc(C)cc2)c1-c1ccccc1`, the inhibition is -3.46% (inactive).

On to `COC(=O)C1=C[C@@H](C(=O)OC)[C@@H]2C3=C(C(=O)[C@]2(C)NC(=O)c2ccccc2)[C@H](C)n2c(=O)n(C)c(=O)n2[C@@H]3C1`, for which the inhibition was 1.61% (inactive).

Turning to `COc1cc(NC(=S)N2CCCC(C)C2)c(OC)cc1Cl` (configuration not stated), the inhibition was 40.8% (active).

Consider `C=C(C)C1CC23C(=O)C4(C(=O)c5ccccc5)C[C@@]5(C)CCC(CC2C1(C)C)(C4=O)C35OC` (some centres not stated), for which the inhibition was 3.86% (inactive).

Consider `c1coc(CCNc2ncnc3ccc(-c4ccc5c(c4)OCO5)cc23)c1`, for which the inhibition is 15% (inactive).

For `O=C(NCc1cccnc1)c1cnc2ccccc2n1`, the inhibition is -0.09% (inactive).

Take `COc1ccc(CCNCc2c(-c3ccccc3)n(C)c3ccccc23)cc1`: the inhibition was 2.67% (inactive).

For `COc1ccc(-n2c(COc3ccccc3)nnc2SCC(=O)Nc2ccc3c(c2)OCO3)cc1`, the inhibition was 0.3% (inactive).

Turning to `CC1CCCCC1NC(=O)COC(=O)Cc1ccc(Br)cc1` (configuration not stated), the inhibition is -4.22% (inactive).

In the case of `N#Cc1ccccc1S(=O)(=O)N1CCN(C(=O)c2cc(-c3ccccc3)nn2-c2ccccc2)CC1`, the inhibition was -1.25% (inactive).

For `Cc1nnc(SCCCCSc2nnc(C)c(=O)[nH]2)[nH]c1=O`, the inhibition is 2.02% (inactive).

In the case of `COc1ccc(C(=O)Nc2c(Cl)cc(Cl)cc2C(=O)N2CCC(C)CC2)cc1`, the inhibition was 1.04% (inactive).

Turning to `O=C(CSc1ccccc1)Nc1cccc(S(=O)(=O)N2CCCCC2)c1`, the inhibition is -5.2% (inactive).

Regarding `COC(=O)C[C@@H]1CC[C@@H]2[C@@H](COc3ccc(NC(=O)Nc4ccc(F)c(F)c4)cc3C(=O)N2C)O1`, the inhibition is -0.15% (inactive).

For the molecule `O=C(CCl)NC1CCCCN(Cc2cccc(C(F)(F)F)c2)C1=O` (configuration not stated), the inhibition is 3.41% (inactive).

Regarding `COc1ccc(C(=O)OCCN2CCN(C3CN(Cc4cn(Cc5ccccc5F)nn4)S(=O)(=O)C3)CC2)cc1OC` (configuration not stated), the inhibition is -2.53% (inactive).

Consider `Cc1ccccc1CN1CCCCC(NC(=O)Nc2ccccc2F)C1=O` (configuration not stated), for which the inhibition was -0.07% (inactive).

Take `CC1(C(=O)NCc2ccc3c(c2)OCO3)CCN1C(=O)Cc1cccc2ccccc12` (configuration not stated): the inhibition was 24.5% (active).

`Cc1cccc(N2CCC(NCc3c(C(=O)N4CCCCC4)nc4c(C)cccn34)CC2)c1`: the inhibition is 7.11% (inactive).

In the case of `CCn1c(C)c(C)c2cc(C(=O)N3CCN(c4cccc(C)c4C)CC3)ccc21`, the inhibition is 2.44% (inactive).

In the case of `CC(C)(C)OC(=O)NCCc1ccccc1/C=C/S(=O)(=O)NCc1ccc(F)cc1`, the inhibition was 0.24% (inactive).

On to `O=C(NCCCn1ccnc1)/C(=C\c1ccccc1F)NC(=O)c1ccccc1`, for which the inhibition is -3.1% (inactive).

Consider `CCn1c(=S)[nH]c2sc3c(c2c1=O)CCCCC3`, for which the inhibition is -0.49% (inactive).

Consider `CCOC(=O)[C@]12CCCCC/C=C\1N(Cc1ccc(OC)cc1)C(=O)[C@H]2CC(=O)NCCCN1CCCC1=O`, for which the inhibition was 0.39% (inactive).

As for `COc1ccc(Cl)cc1-n1c(=S)sc2c(=O)n(-c3ccc(F)cc3)c(SCC(=O)O)nc21`, the inhibition is 4.71% (inactive).

Consider `COCC1CCN(C(=O)c2ccc3oc(Cc4ccccc4)nc3c2)C1` (configuration not stated), for which the inhibition was -0.25% (inactive).

With `NC(=O)c1sc2nc3c(c(-c4ccccc4)c2c1N)CCC3`, the inhibition was 21.5% (active).

On to `S=c1[nH]nc(CSCc2ccc(Cl)cc2Cl)n1-c1ccccc1`, for which the inhibition was 21.5% (active).

Take `O=c1[nH]c2ccccc2s1`: the inhibition was 5.51% (inactive).

`Oc1c(C(c2ccco2)N2CCC3(CC2)OCCO3)sc2ncnn12` (configuration not stated): the inhibition is 21.8% (active).

Regarding `COc1ccc(-n2c(COc3ccc(C)cc3)nnc2SCC(=O)Nc2ccc(Oc3ccccc3)cc2)cc1`, the inhibition was -3.87% (inactive).

For `COC(=O)C[C@H]1CC[C@H]2[C@H](COc3ccc(NC(=O)C4CC4)cc3C(=O)N2C)O1`, the inhibition was 1.52% (inactive).

Regarding `CC(=O)OC1CCC2C3CCC4=C(CC(F)C(=O)C4)C3CCC12C` (configuration not stated), the inhibition is -4.66% (inactive).

Turning to `O=C(Nc1ccc2cn[nH]c2c1)c1ccc(S(=O)(=O)N2CCOCC2)cc1`, the inhibition is 3.18% (inactive).

As to `CCCCN1CC(CO)Oc2cccc(F)c2S1(=O)=O` (configuration not stated), the inhibition was -3.97% (inactive).

On to `Cc1ccc(OCC(=O)Nc2ccc(C(=O)O)cc2NC(=O)COc2ccc(C)c(C)c2)cc1C`, for which the inhibition was -0.54% (inactive).

For the molecule `S=c1[nH]nc2c3c4c(sc3ncn12)CCCC4`, the inhibition was 40.6% (active).

As to `CC(=O)OC12CCCN(C1)/C(=C/c1ccncc1)C2` (configuration not stated), the inhibition is -0.73% (inactive).

In the case of `COc1ccc(Cl)cc1-c1cc(C(=O)Nc2cc(OC)c(OC)c(OC)c2)[nH]n1`, the inhibition was -1.28% (inactive).

Take `COc1ccc(/C=C2\CC3(OC(C)=O)CCCN2C3)cc1` (configuration not stated): the inhibition is 1.73% (inactive).

As for `Cc1ccc(/C=C(\C#N)C(=O)Nc2cccc3ncccc23)o1`, the inhibition is 24.4% (active).

With `Cc1ccc(NC(=S)NNC(=O)CSc2nnc(SCc3ccccc3Cl)s2)cc1`, the inhibition is -4.6% (inactive).

For the molecule `O=C(Nc1ccccc1C(=O)N1CCCCC1)c1ccco1`, the inhibition was -7.4% (inactive).

In the case of `COc1ccc(OCC(=O)OCCN(C)C)cc1`, the inhibition is -3.78% (inactive).

As for `CC(C)(C)c1ccc(C(CC(=O)O)NS(=O)(=O)Cc2ccccc2)cc1` (configuration not stated), the inhibition was -1.05% (inactive).

Consider `COc1cccc2c1OCC(CN1CCN(C3CCCCC3)C(CCO)C1)=C2` (configuration not stated), for which the inhibition is -3.92% (inactive).

What is called inhibition is the relative decrease from the control value, in per cent.

Values taken from PubChem BioAssay AID652257 (The Scripps Research Institute Molecular Screening Center, 2013).
